Data from PubChem BioAssay AID1508601 (ICCB-Longwood Screening Facility, Harvard Medical School, 2020).
Values joined by “and” are separate entries in the source; they are usually repeats but may differ in a detail not shown here. Identical values can stand only once. Hit rate of the full screen: of about 5,700 compounds, about 85 (1%) were called active. Cut-off read from the data, not from the text of the source: active = p53-positive nuclei above about 36% (passing the limit was not always enough); inactive = the rest. For the sample, actives were picked, then their nearest neighbours and some compounds at random.

How the values were obtained:
[1] = nuclear p53 accumulation, HPV+ cells – imaging, p53-positive nuclei imaging, 24 h, 48 h (AID 1508601); details: 24/48 h
[2] = molecular target: Cellular tumor antigen p53 (Homo sapiens) (UniProt P04637); assay: as above; details: 24/48 h, stronger effect = higher value
Cellular tumor antigen p53 (Homo sapiens), sequence (P04637 whole entry, looked up): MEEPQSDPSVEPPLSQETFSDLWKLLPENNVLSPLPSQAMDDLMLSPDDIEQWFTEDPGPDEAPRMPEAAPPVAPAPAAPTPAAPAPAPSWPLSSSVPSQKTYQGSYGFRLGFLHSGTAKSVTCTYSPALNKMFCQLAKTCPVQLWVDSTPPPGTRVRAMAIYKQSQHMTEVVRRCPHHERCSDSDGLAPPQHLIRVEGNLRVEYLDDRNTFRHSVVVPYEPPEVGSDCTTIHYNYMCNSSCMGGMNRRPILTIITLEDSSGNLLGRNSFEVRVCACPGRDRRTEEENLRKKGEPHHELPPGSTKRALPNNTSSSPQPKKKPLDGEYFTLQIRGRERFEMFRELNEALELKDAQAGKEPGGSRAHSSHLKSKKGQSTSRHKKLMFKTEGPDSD

[3] = measured here: cell number at 24 h, Library stock concentration: 80 uM
[4] = measured here: cell number at 24 h, Library stock concentration: 400 uM
[5] = measured here: cell number at 24 h, Library stock concentration: 2 mM
[6] = measured here: cell number at 24 h, Library stock concentration: 3.33 mM
[7] = measured here: cell number at 24 h, Library stock concentration: 10 mM
[8] = measured here: cell number at 24 h, concentration not given here
[9] = measured here: cell number at 48 h, Library stock concentration: 80 uM
[10] = measured here: cell number at 48 h, Library stock concentration: 400 uM
[11] = measured here: cell number at 48 h, Library stock concentration: 2 mM
[12] = measured here: cell number at 48 h, Library stock concentration: 3.33 mM
[13] = measured here: cell number at 48 h, Library stock concentration: 10 mM
[14] = measured here: cell number at 48 h, concentration not given here
[15] = Library stock concentration: 80 uM
[16] = Library stock concentration: 400 uM
[17] = Library stock concentration: 2 mM
[18] = Library stock concentration: 3.33 mM
[19] = Library stock concentration: 10 mM
[20] = measured here: p53 positive nuclei at 24 h, Library stock concentration: 80 uM
[21] = measured here: p53 positive nuclei at 24 h, Library stock concentration: 400 uM
[22] = measured here: p53 positive nuclei at 24 h, Library stock concentration: 2 mM
[23] = measured here: p53 positive nuclei at 24 h, Library stock concentration: 3.33 mM
[24] = measured here: p53 positive nuclei at 24 h, Library stock concentration: 10 mM
[25] = measured here: p53 positive nuclei at 24 h, concentration not given here
[26] = measured here: cell number at 24 h, Library stock concentration: 46 uM
[27] = measured here: cell number at 24 h, Library stock concentration: 278 uM
[28] = measured here: cell number at 24 h, Library stock concentration: 1.67 mM
[29] = measured here: cell number at 48 h, Library stock concentration: 46 uM
[30] = measured here: cell number at 48 h, Library stock concentration: 278 uM
[31] = measured here: cell number at 48 h, Library stock concentration: 1.67 mM
[32] = Library stock concentration: 46 uM
[33] = Library stock concentration: 278 uM
[34] = Library stock concentration: 1.67 mM
[35] = measured here: p53 positive nuclei at 24 h, Library stock concentration: 46 uM
[36] = measured here: p53 positive nuclei at 24 h, Library stock concentration: 278 uM
[37] = measured here: p53 positive nuclei at 24 h, Library stock concentration: 1.67 mM

SMILES: COc1cc(C(=O)NS(=O)(=O)c2ccccc2C)ccc1Cc1cn(C)c2ccc(NC(=O)OC3CCCC3)cc12
- nuclei count, normalised [1, 3]: 110%
- nuclei count, normalised [1, 4]: 108%
- nuclei count, normalised [1, 5]: 113%
- nuclei count, normalised [1, 6]: 103%
- nuclei count, normalised [1, 7]: 105%
- nuclei count, normalised [1, 8]: 89.5%
- nuclei count, normalised [1, 9]: 113%
- nuclei count, normalised [1, 10]: 108%
- nuclei count, normalised [1, 11]: 111%
- nuclei count, normalised [1, 12]: 108%
- nuclei count, normalised [1, 13]: 105%
- nuclei count, normalised [1, 14]: 92.4%
- p53-positive nuclei, normalised [2, 15]: -0.138% (inactive)
- p53-positive nuclei, normalised [2, 16]: 0.119% (inactive)
- p53-positive nuclei, normalised [2, 17]: -0.133% (inactive)
- p53-positive nuclei, normalised [2, 18]: -0.0165% (inactive)
- p53-positive nuclei, normalised [2, 19]: 0.0919% (inactive)
- p53-positive nuclei, normalised ([2]; concentration not given here): -0.151% (inactive)
- p53-positive nuclei, normalised [2, 20]: -0.0129%
- p53-positive nuclei, normalised [2, 21]: -0.0637%
- p53-positive nuclei, normalised [2, 22]: 0.0356%
- p53-positive nuclei, normalised [2, 23]: -0.167%
- p53-positive nuclei, normalised [2, 24]: 0.0472%
- p53-positive nuclei, normalised [2, 25]: 0.0267%

SMILES: CN1CCc2c(c3ccccc3n2Cc2ccc(C(=O)NO)cc2)C1
- nuclei count, normalised [1, 26]: 117%
- nuclei count, normalised [1, 27]: 120%
- nuclei count, normalised [1, 28]: 115%
- nuclei count, normalised [1, 6]: 110% and 92.2%
- nuclei count, normalised [1, 7]: 114%
- nuclei count, normalised [1, 29]: 119%
- nuclei count, normalised [1, 30]: 116%
- nuclei count, normalised [1, 31]: 110%
- nuclei count, normalised [1, 12]: 102% and 95.4%
- nuclei count, normalised [1, 13]: 107%
- p53-positive nuclei, normalised [2, 32]: -0.237% (inactive)
- p53-positive nuclei, normalised [2, 33]: 0.0738% (inactive)
- p53-positive nuclei, normalised [2, 34]: 0.201% (inactive)
- p53-positive nuclei, normalised [2, 18]: -0.139% (inactive) and -0.349% (inactive)
- p53-positive nuclei, normalised [2, 19]: -0.117% (inactive)
- p53-positive nuclei, normalised [2, 35]: -0.158%
- p53-positive nuclei, normalised [2, 36]: -0.207%
- p53-positive nuclei, normalised [2, 37]: -0.0538%
- p53-positive nuclei, normalised [2, 23]: -0.314% and -0.356%
- p53-positive nuclei, normalised [2, 24]: -0.152%

SMILES: Cn1cc(CNCC2CCN(c3ncc(C(=O)NO)cn3)CC2)c2ccccc21
- nuclei count, normalised [1, 3]: 71%
- nuclei count, normalised [1, 4]: 49.1%
- nuclei count, normalised [1, 5]: 40.5%
- nuclei count, normalised [1, 6]: 36.3%
- nuclei count, normalised [1, 7]: 37.2%
- nuclei count, normalised [1, 9]: 55.2%
- nuclei count, normalised [1, 10]: 24%
- nuclei count, normalised [1, 11]: 20.2%
- nuclei count, normalised [1, 12]: 20.7%
- nuclei count, normalised [1, 13]: 23.5%
- p53-positive nuclei, normalised [2, 15]: 20.9% (inactive)
- p53-positive nuclei, normalised [2, 16]: 102% (active)
- p53-positive nuclei, normalised [2, 17]: 92.2% (active)
- p53-positive nuclei, normalised [2, 18]: 111% (active)
- p53-positive nuclei, normalised [2, 19]: 108% (active)
- p53-positive nuclei, normalised [2, 20]: 43.9%
- p53-positive nuclei, normalised [2, 21]: 92.9%
- p53-positive nuclei, normalised [2, 22]: 103%
- p53-positive nuclei, normalised [2, 23]: 96.9%
- p53-positive nuclei, normalised [2, 24]: 120%

SMILES: CCCCC/C=C\C/C=C\CCCC/C=C\CCCC(=O)O
- nuclei count, normalised [1, 8]: 97.6%
- nuclei count, normalised [1, 14]: 96%
- p53-positive nuclei, normalised ([2]; concentration not given here): -0.0366% (inactive)
- p53-positive nuclei, normalised [2, 25]: 0.0071%

SMILES: Cc1ccc(B(O)O)cc1
- nuclei count, normalised [1, 26]: 105%
- nuclei count, normalised [1, 27]: 101%
- nuclei count, normalised [1, 28]: 110%
- nuclei count, normalised [1, 7]: 110%
- nuclei count, normalised [1, 29]: 109%
- nuclei count, normalised [1, 30]: 102%
- nuclei count, normalised [1, 31]: 112%
- nuclei count, normalised [1, 13]: 112%
- p53-positive nuclei, normalised [2, 32]: -0.0277% (inactive)
- p53-positive nuclei, normalised [2, 33]: -0.207% (inactive)
- p53-positive nuclei, normalised [2, 34]: -0.181% (inactive)
- p53-positive nuclei, normalised [2, 19]: -0.0402% (inactive)
- p53-positive nuclei, normalised [2, 35]: -0.0986%
- p53-positive nuclei, normalised [2, 36]: -0.148%
- p53-positive nuclei, normalised [2, 37]: -0.218%
- p53-positive nuclei, normalised [2, 24]: -0.0984%

SMILES: COc1ccc(CNc2nc(N3CCCC3CO)ncc2C(=O)NCc2ncccn2)cc1Cl (configuration not stated)
- nuclei count, normalised [1, 6]: 112%
- nuclei count, normalised [1, 12]: 104%
- p53-positive nuclei, normalised [2, 18]: -0.102% (inactive)
- p53-positive nuclei, normalised [2, 23]: -0.198%

SMILES: COc1cccc2c(C)cc(N3CCC[C@H]3CO)nc12
- nuclei count, normalised [1, 8]: 96.3%
- nuclei count, normalised [1, 14]: 98.1%
- p53-positive nuclei, normalised ([2]; concentration not given here): -0.0398% (inactive)
- p53-positive nuclei, normalised [2, 25]: 0.0977%

SMILES: CCc1cnn2c(NCc3ccc[n+]([O-])c3)cc(N3CCCCC3CCO)nc12 (configuration not stated)
- nuclei count, normalised [1, 3]: 30.2%
- nuclei count, normalised [1, 4]: 27.8%
- nuclei count, normalised [1, 5]: 24.5%
- nuclei count, normalised [1, 6]: 27.3%
- nuclei count, normalised [1, 7]: 30.5%
- nuclei count, normalised [1, 9]: 20.4%
- nuclei count, normalised [1, 10]: 19.3%
- nuclei count, normalised [1, 11]: 16.3%
- nuclei count, normalised [1, 12]: 18.9%
- nuclei count, normalised [1, 13]: 20.6%
- p53-positive nuclei, normalised [2, 15]: 51.1% (active)
- p53-positive nuclei, normalised [2, 16]: 35% (inactive)
- p53-positive nuclei, normalised [2, 17]: 42% (inactive)
- p53-positive nuclei, normalised [2, 18]: 36.1% (inactive)
- p53-positive nuclei, normalised [2, 19]: 26.7% (inactive)
- p53-positive nuclei, normalised [2, 20]: 9.51%
- p53-positive nuclei, normalised [2, 21]: 6.74%
- p53-positive nuclei, normalised [2, 22]: 7.45%
- p53-positive nuclei, normalised [2, 23]: 8.9%
- p53-positive nuclei, normalised [2, 24]: 2.01%
